Screening results as filed in PubChem BioAssay.
Rows were chosen to be rich in hits. Some 5.1% of all compounds tested hit in one or more screens of this group.
Tau fluor counter: counter-screen for tau fibril formation inhibitors. tau K18 P301L Alexa594 fluorescence, heparin fibrillization. Potency, µM (series often up to 57.7 µM). hit rate 0.93% among 280,000; also: nearly all actives have a fitted effect of over 55% in size
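Human K18 P301L tau (15 uM unlabeled plus 0.24 uM Alexa 594-labeled, final) in 100 mM sodium acetate pH 7 was mixed with compound and 20 uM heparin and incubated 6 hr at 37 C.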
NPSR antag: antagonists of human neuropeptide S receptor cAMP signaling | hit rate 1% among 220,000 | CHO-NPSR cells, cAMP TR-FRET, antagonist mode | Q6W5P4 | Potency, µM (highest dose often 38.3 µM), most hits filed as inhibitors; also: nearly all actives have a fitted effect of over 50% in size
Target sequence (Q6W5P4 whole entry, looked up): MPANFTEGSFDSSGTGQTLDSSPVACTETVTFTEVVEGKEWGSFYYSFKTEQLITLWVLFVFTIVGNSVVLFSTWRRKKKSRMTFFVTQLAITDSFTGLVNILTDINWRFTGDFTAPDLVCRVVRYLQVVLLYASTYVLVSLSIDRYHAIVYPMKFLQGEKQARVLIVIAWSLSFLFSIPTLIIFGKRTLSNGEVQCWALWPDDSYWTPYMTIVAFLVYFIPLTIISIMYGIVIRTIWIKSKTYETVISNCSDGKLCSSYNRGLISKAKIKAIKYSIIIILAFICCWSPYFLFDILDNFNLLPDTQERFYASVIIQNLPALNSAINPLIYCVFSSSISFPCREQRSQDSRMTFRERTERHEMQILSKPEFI
Tau fibril FP: blocks human tau fibril formation measured by polarization. K18 P301L tau heparin fibrillization, Alexa594 FP, 6 h. Potency, µM (top dose mostly 57.7 µM), actives largely listed as inhibitors. hit rate 0.39% among 280,000. AID 1468; also: nearly all actives have a fitted effect of over 55% in size
Target sequence (P10636 561-689 P618L limits assumed): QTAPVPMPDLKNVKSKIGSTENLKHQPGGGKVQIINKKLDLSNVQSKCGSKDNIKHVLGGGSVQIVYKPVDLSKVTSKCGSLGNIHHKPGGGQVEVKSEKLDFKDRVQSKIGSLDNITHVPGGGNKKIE
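K18 P301L tau (15 uM unlabeled/0.24 uM Alexa 594-labeled, final) + compound + heparin 20 uM final; 100 mM NaOAc pH 7; 6 hr 37 C; ThT 30 uM final added, 1 hr RT; FP ex 555/em 632 nm.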
Tau ThT inhib: blocks human tau fibril formation measured by thioflavin T. recombinant tau K18 P301L (four-repeat tau fragment), heparin-induced fibrillization, ThT fluorescence. Potency, µM (doses to about 57.4 µM), most hits filed as inhibitors. hit rate 2.1% among 270,000. AID 1460; also: nearly all actives have a fitted effect of over 55% in size
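Heparin-induced (20 uM) aggregation of recombinant human K18 P301L tau, 15 uM unlabeled with 0.24 uM labeled, pH 7 acetate buffer, 6 hr at 37 C with compound. Fibrils quantified by 30 uM ThT fluorescence after 1 hr ambient incubation.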
KDM4E inh: blocks human JMJD2E demethylase activity | B2RXH2 | JMJD2E catalytic domain, FDH-coupled NADH fluorescence (FDH is formaldehyde dehydrogenase) | Potency, µM (doses to about 57.1 µM), actives largely listed as inhibitors | hit rate 1.6% among 230,000 | AID 2147; active = well fitted inhibition curve with a large enough effect, not every such curve was filed as active; inconclusive = small, poorly fitted or top-dose-only effect, or another doubt; inactive = no such curve, though single readings can be large or run the other way; also: nearly all actives have a fitted effect of over 50% in size
PNC assembly inh: blocks assembly of the perinucleolar compartment; PC3M PTB-GFP, PNC prevalence imaging, 16 h; hits give low values; activity change (PNC), negative = inhibition, % at 10 µM; hit rate 3.1% among 140,000;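 active = readout at or below -70, meaning at least 70% loss of cells showing the perinucleolar compartment, a nuclear body marking cancer cells; inconclusive = readout between -30 and a set limit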
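Compounds are pinned in duplicate onto adhered PC3M cells stably expressing GFP-tagged PTB and incubated 16 h at 37 C. Cells are then fixed, nuclei stained with Hoechst, and PNC-positive cells counted.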
A number is an active result; [ ] = another dose, or the depositor's remark. Unless noted, calls follow the shape of the dose curve; as a rule, active = well fitted curve in the direction sought with a large enough effect; inconclusive = small, poorly fitted or top-dose-only effect, or another doubt; inactive = no such curve, though single readings can be large; an effect the other way counts as inactive or inconclusive.

Screening O=C(c1ccc(-c2cccc(Cl)c2Cl)o1)N1CCOCC1 returned Tau fluor counter inactive, NPSR antag inactive, Tau fibril FP inactive, Tau ThT inhib inactive and KDM4E inh inactive.
`Cc1cc(N/N=C/c2ccco2)c2ccccc2n1` gave Tau fluor counter inactive, NPSR antag inactive, Tau fibril FP inactive, Tau ThT inhib inactive and KDM4E inh inconclusive.
Screening CCCCCOc1ccc(NC(=O)Cn2c(-c3cncs3)nc3ccccc32)cc1 returned Tau fluor counter inactive, Tau fibril FP inactive and Tau ThT inhib inconclusive.
CCOc1cc(CNc2ccc3c(c2)OCCO3)cc(Br)c1OCC was read as Tau fluor counter inconclusive, NPSR antag inconclusive, Tau fibril FP inactive, Tau ThT inhib inconclusive, KDM4E inh inactive and PNC assembly inh -83.
COc1cc(/C=N/NC(=O)c2ccc(CN3C(=O)c4cccc5cccc3c45)cc2)cc(OC)c1O was read as Tau fluor counter inconclusive, NPSR antag inactive, Tau fibril FP inconclusive, Tau ThT inhib inconclusive and KDM4E inh 22.4µM.
`CC(=O)/C(C#N)=C1\NC(=O)C(Cc2ccc(F)cc2)S1` (stereo not given) gave Tau fluor counter inactive, NPSR antag inactive, Tau fibril FP inactive and KDM4E inh inactive.
Screening CCOC(=O)c1ccc(NS(=O)(=O)c2ccc3[nH]c4c(c3c2)CCCCC4)cc1 returned Tau fluor counter 6.3µM[quencher], Tau fibril FP inconclusive and Tau ThT inhib inactive.
CCCC(=O)NC(c1ccc(OC)c(OC)c1)c1cc(Cl)c2cccnc2c1O (stereo not given) was read as Tau fluor counter inactive, NPSR antag inactive, Tau fibril FP inactive, Tau ThT inhib inactive and KDM4E inh 17.8µM.
COCc1cc(=O)n2[nH]c(-c3ccsc3-n3c(C)ccc3C)cc2n1 was read as Tau fluor counter inconclusive, NPSR antag inactive, Tau fibril FP inconclusive, Tau ThT inhib 22µM, KDM4E inh inconclusive and PNC assembly inh inactive.
`C[C@H](NC(=O)c1[nH]cnc1C(=O)Nc1ccc(CNC(=O)OC(C)(C)C)cc1)C(=O)OCc1ccccc1` gave Tau fluor counter inconclusive, NPSR antag inactive, Tau fibril FP inconclusive, Tau ThT inhib inactive and KDM4E inh inactive.
For COC(=O)c1ccc(-c2noc(CN(C)CCC3CCCCO3)n2)cc1 (stereo not given) the results were Tau fluor counter inactive, NPSR antag inconclusive, Tau fibril FP inactive, Tau ThT inhib 11µM and KDM4E inh inactive.
For COc1ccc(OCC(=O)N/N=C\c2ccco2)cc1 the results were Tau fluor counter inactive, NPSR antag inactive, Tau fibril FP inactive, Tau ThT inhib inconclusive and KDM4E inh inactive.
For Cc1cccc(CNC(=O)C2CCN(S(=O)(=O)c3cccc4nonc34)CC2)c1 the results were Tau fluor counter inactive, Tau fibril FP inactive and Tau ThT inhib inactive.
COc1cc(C2CC(=O)n3c(nc4ccccc43)S2)cc(OC)c1OC (stereo not given) was read as Tau fluor counter inactive, NPSR antag inactive, Tau fibril FP inactive, Tau ThT inhib inactive, KDM4E inh inconclusive and PNC assembly inh -97.6.
Fc1ccc(Nc2ncnc3onc(-c4ccc(Cl)cc4)c23)cc1Cl was read as Tau fluor counter inconclusive, Tau fibril FP inactive and Tau ThT inhib inactive.
COc1ccc(NC2c3ncccc3C(=O)N2Cc2ccccc2)c(OC)c1 (stereo not given) was read as Tau fluor counter inactive, NPSR antag inactive, Tau fibril FP inactive, Tau ThT inhib inactive, KDM4E inh inconclusive and PNC assembly inh -100.0.
COC(=O)c1sccc1S(=O)(=O)N1CCN(c2ccc(C)cc2C)CC1 was read as Tau fluor counter inconclusive, Tau fibril FP inactive and Tau ThT inhib inactive.
`O=C1Nc2ccccc2/C1=N\N=C\c1ccc(O)c(O)c1` gave Tau fluor counter inconclusive, NPSR antag inactive, Tau fibril FP inactive, Tau ThT inhib 4.5µM and KDM4E inh 7.9µM.
For COc1ccc(-n2nnc3c(SCC(=O)Nc4ccc5c(c4)OCCO5)ncnc32)cc1 the results were Tau fluor counter inconclusive, NPSR antag inactive, Tau fibril FP inactive, Tau ThT inhib inconclusive, KDM4E inh inconclusive and PNC assembly inh -83.4.
For Cc1cc([N+](=O)[O-])ccc1NC(=O)c1ccco1 the results were Tau fluor counter inactive, NPSR antag inactive, Tau fibril FP inactive, Tau ThT inhib inactive and KDM4E inh inactive.
C/C(=N\Nc1ccc([N+](=O)[O-])cc1)c1ccc(C#N)cc1 was read as Tau fluor counter inconclusive, NPSR antag inactive[7.67 µM], Tau fibril FP inactive, Tau ThT inhib inconclusive and KDM4E inh inactive.
For COc1ccc(NC(=O)Cn2ncc3c2-c2ccccc2OC3)cc1Cl the results were Tau fluor counter inconclusive, Tau fibril FP inconclusive and Tau ThT inhib inactive.
CCC1(CC)N([O-])C(C)=C(c2ccccc2)[N+]1=O was read as Tau fluor counter inactive, NPSR antag inactive, Tau fibril FP inactive, Tau ThT inhib inactive, KDM4E inh inactive and PNC assembly inh inactive.
`Cc1cccc(N2CCN(C(=O)Cn3c(=O)c4cccn4c4ccc(F)cc43)CC2)c1C` gave Tau fluor counter inactive, Tau fibril FP inactive and Tau ThT inhib inactive.
Screening COc1cccc(C2C(=O)N(C3CCCCC3)CC(=O)N2CCc2ccc(OC)c(OC)c2)c1 (stereo not given) returned Tau fluor counter inactive, Tau fibril FP inactive and Tau ThT inhib inactive.
O=C(Cn1[nH]c(=O)c2ccccc2c1=O)NC1CCCCCC1 was read as Tau fluor counter inactive, NPSR antag inactive, Tau fibril FP inactive, Tau ThT inhib inactive, KDM4E inh inactive and PNC assembly inh -86.
`Cc1cc2c(cc1S(=O)(=O)N(CCO)Cc1ccccc1)OCC(=O)N2` gave Tau fluor counter inactive, Tau fibril FP inactive and Tau ThT inhib inactive.
For Oc1ccc(Br)cc1-c1nc2cnccn2c1NC1CCCC1 the results were Tau fluor counter 13µM[quencher], NPSR antag inactive, Tau fibril FP inconclusive, Tau ThT inhib inconclusive, KDM4E inh inconclusive and PNC assembly inh inactive.
Screening O=C1N=C(N2CCCC2C(=O)O)S/C1=C\c1ccco1 (stereo not given) returned Tau fluor counter inactive, NPSR antag inactive, Tau fibril FP inactive, Tau ThT inhib inactive and KDM4E inh 22.4µM.
COc1cc(CNC(=O)c2cnc3c(-c4cccc(C)c4)c(C)nn3c2C)cc(OC)c1OC was read as Tau fluor counter inactive, Tau fibril FP inactive and Tau ThT inhib inactive.
For CC(C)(C)NC(=S)NNC(=O)[C@H]1C[C@@H]1c1ccccc1 the results were Tau fluor counter inactive, NPSR antag inactive, Tau fibril FP inactive, Tau ThT inhib inactive and KDM4E inh inactive.
For O=C(Nc1ccc([N+](=O)[O-])cc1)c1cncc(Br)c1 the results were Tau fluor counter inconclusive, NPSR antag inactive, Tau fibril FP inactive, Tau ThT inhib inconclusive and KDM4E inh inactive.
